The text below walks through data of PubChem BioAssay (NCI).

Among the test systems are HCT-15 colon; HT29 colon; SNB-75 CNS; SNB-19 CNS; U251 CNS; PC-3 prostate; SK-MEL-5 melanoma; UACC-62 melanoma; LOX IMVI melanoma; SK-MEL-28 melanoma.
Common to all, as to test: NCI-60 one-dose screen, 48 h (100 = growth as untreated, 0 = no growth, -100 = all killed)
Holding throughout (conditions): 10 µM unless noted

This is part of a sample that, as a whole, favours compounds with a hit. Of some 83,000 tested, about 20% had one in any assay.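 Method: cells in 96-well plates; compound added at one concentration; 48 h incubation; percent growth measured; values under 10 scored active.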 A number with no mark means an inactive call. Calls of active or inactive are those of the source.

On to `CC[C@H](C)[C@H](NC(=O)[C@H]1CCCCN1C)C(=O)N(C)[C@H](C(=O)NC12CC(C(=O)N[C@@H](Cc3ccccc3)C[C@H](C)C(=O)OC)(C1)C2)C(C)C`, for which the growth in the test with HCT-15 colon was 101%; in the test on HT29 colon it was 87.3%; in the test with SNB-75 CNS, 92.7%; in the test on SNB-19 CNS, 100%; in the test with U251 CNS, 96.7%; in the test on PC-3 prostate, 100%. Further, the growth in the test on SK-MEL-5 melanoma is 101%; in the test with UACC-62 melanoma, 102%; with LOX IMVI melanoma, 92.1%; in the test with SK-MEL-28 melanoma, 110%.

As for `[N-]=[N+]=CC(=O)CCC(=O)C=[N+]=[N-]`, the growth was 111% in the test on HCT-15 colon; 107% in the test on HT29 colon; 96.6% in the test on SNB-75 CNS; 99.6% with SNB-19 CNS; 100% in the test with U251 CNS; 86% in the test with PC-3 prostate. Also, the growth in the test on SK-MEL-5 melanoma is 116%; in the test on UACC-62 melanoma, 96.5%; with LOX IMVI melanoma, 94.9%; with SK-MEL-28 melanoma, 112%.

With `CC1=C([Te]c2ccccc2)C(=O)c2ccccc2C1=O`, the growth in the test on HCT-15 colon was -43.6% (active); in the test with HT29 colon, -22.7% (active); with SNB-75 CNS, -25.6% (active); in the test on SNB-19 CNS it was 2.43% (active); in the test on U251 CNS it was -30.1% (active); in the test with PC-3 prostate it was -30.8% (active). The growth with SK-MEL-5 melanoma is -95% (active); in the test on UACC-62 melanoma, -24.9% (active); in the test with LOX IMVI melanoma, -41.7% (active); in the test on SK-MEL-28 melanoma, -64.4% (active).

With `CC[C@H](C)[C@H](NC(=O)[C@H]1CCCCN1C)C(=O)N(C)[C@H](C[C@@H](OC(C)=O)c1nc(C(=O)NC23C4C5C2C2C3C4C52C(=O)OC)cs1)C(C)C` (stereo not given in full), the growth was 9.18% (active) in the test on HCT-15 colon; -5.46% (active) with HT29 colon; 22.9% with SNB-75 CNS; 28.1% in the test with SNB-19 CNS; 10.8% with U251 CNS; 23.5% in the test on PC-3 prostate. Besides, the growth is -56.9% (active) in the test with SK-MEL-5 melanoma, 43.8% with UACC-62 melanoma, 7.09% (active) with LOX IMVI melanoma and 59.1% in the test on SK-MEL-28 melanoma.

As for `CO/N=C1\CC[C@]2(C)[C@H]3CC[C@]4(C)C(=O)CC[C@H]4[C@@H]3C[C@@H]3SC(N)=N[C@@]32C1`, the growth in the test on HCT-15 colon is 93.8%; in the test on HT29 colon it was 93.2%; in the test with SNB-75 CNS, 97.1%; with SNB-19 CNS, 104%; with U251 CNS, 105%; in the test with PC-3 prostate, 85.4%. Besides, the growth was 101% with SK-MEL-5 melanoma, 79.7% with UACC-62 melanoma, 98.1% in the test with LOX IMVI melanoma and 94.5% in the test with SK-MEL-28 melanoma.

Turning to `CO[C@@H]([CH2][Hg][O]C(=O)c1ccccc1)[C@@H]([CH2][Hg][O]C(=O)c1ccccc1)OC`, the growth is -93.1% (active) in the test on HCT-15 colon; 95.7% in the test with HT29 colon; 85.6% in the test on SNB-75 CNS; 96.5% in the test on SNB-19 CNS; 93.3% in the test on U251 CNS; 88.7% in the test on PC-3 prostate. Further, the growth was 86.5% in the test with SK-MEL-5 melanoma, 95.2% in the test on UACC-62 melanoma, 36% in the test on LOX IMVI melanoma and 112% in the test on SK-MEL-28 melanoma.

As to `CC(=O)OC1CC2(O)C(CCC3(C)C(c4ccc(=O)oc4)CCC32O)C2(C)CCC(OC3OC(CO)C(O)C(O)C3O)C=C12` (stereo not given), the growth is -85.2% (active) in the test with HCT-15 colon; -55% (active) in the test on HT29 colon; -61.4% (active) in the test on SNB-75 CNS; -94% (active) in the test on SNB-19 CNS; -92.1% (active) with U251 CNS; -55.2% (active) with PC-3 prostate. Moreover, the growth with SK-MEL-5 melanoma was -91.9% (active); in the test on UACC-62 melanoma, -65.6% (active); in the test with LOX IMVI melanoma it was -85.4% (active); in the test on SK-MEL-28 melanoma, -31.7% (active).

For `O=C(O)c1cc([N+](=O)[O-])cc([N+](=O)[O-])c1`, the growth in the test with HCT-15 colon was 109%; in the test on HT29 colon it was 96.6%; with SNB-75 CNS it was 86.8%; with SNB-19 CNS, 105%; in the test on U251 CNS, 91.8%; in the test on PC-3 prostate it was 84.6%. Further, the growth with SK-MEL-5 melanoma is 98%; in the test with UACC-62 melanoma, 105%; in the test on LOX IMVI melanoma, 97%; in the test on SK-MEL-28 melanoma it was 106%.

As for `COc1ccc(C(C#N)C(C)=O)cc1` (stereo not given), the growth in the test with HCT-15 colon was 95%; with HT29 colon, 88.7%; in the test with SNB-75 CNS, 82.1%; in the test on SNB-19 CNS, 105%; with U251 CNS, 106%; with PC-3 prostate, 103%. For the same compound, the growth in the test on SK-MEL-5 melanoma was 102%; with UACC-62 melanoma, 97.6%; in the test with LOX IMVI melanoma, 98.1%; in the test on SK-MEL-28 melanoma it was 115%.

Consider `c1ccc(CCN2CCCCC2)nc1`, for which the growth in the test with HCT-15 colon was 74.1%; in the test on HT29 colon, 95.8%; with SNB-75 CNS, 78.8%; in the test with SNB-19 CNS it was 109%; with U251 CNS, 107%; in the test on PC-3 prostate it was 84.8%. Moreover, the growth with SK-MEL-5 melanoma was 115%; with UACC-62 melanoma, 97.9%; in the test with LOX IMVI melanoma, 107%; with SK-MEL-28 melanoma, 104%.

On to `CC[C@H](C)[C@H](NC(=O)[C@H]1CCCCN1C)C(=O)N(C)[C@H](C[C@@H](OC(C)=O)c1cccc(C(=O)N[C@@H](Cc2ccccc2)C[C@H](C)C(=O)OC)n1)C(C)C`, for which the growth was 8.45% (active) with HCT-15 colon; -5.46% (active) in the test with HT29 colon; 23.5% with SNB-75 CNS; 33.1% in the test with SNB-19 CNS; 14.3% in the test on U251 CNS; 18.9% in the test with PC-3 prostate. Further, the growth with SK-MEL-5 melanoma was -14.5% (active); with UACC-62 melanoma, 38.6%; in the test with LOX IMVI melanoma, 14.6%; with SK-MEL-28 melanoma it was 62.8%.

Consider `O=C(O)CNCP(=O)(O)O`, for which the growth in the test with HCT-15 colon was 123%; with HT29 colon, 98.6%; in the test with SNB-75 CNS, 96.5%; in the test on SNB-19 CNS it was 123%; in the test on U251 CNS, 98.3%; in the test with PC-3 prostate, 106%. Also, the growth in the test on SK-MEL-5 melanoma was 111%; in the test with UACC-62 melanoma, 105%; in the test with LOX IMVI melanoma it was 95.7%; in the test on SK-MEL-28 melanoma, 120%.
